CYP2C19 inh: human CYP2C19 inhibition; P33261; CYP2C19 Supersomes, luciferin-H EGE luminescence, 30 min; inhibition, % at 5 µM; hit rate 21% among 96,000; AID 778;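 active = CYP2C19 inhibition above a set limit at 5 µM in the primary screen, cut at about 50% in these data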;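 also: plate controls were negative control wells for no effect and 2.5 mM tranylcypromine positive control for full effect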
Target sequence (P33261 whole entry, looked up): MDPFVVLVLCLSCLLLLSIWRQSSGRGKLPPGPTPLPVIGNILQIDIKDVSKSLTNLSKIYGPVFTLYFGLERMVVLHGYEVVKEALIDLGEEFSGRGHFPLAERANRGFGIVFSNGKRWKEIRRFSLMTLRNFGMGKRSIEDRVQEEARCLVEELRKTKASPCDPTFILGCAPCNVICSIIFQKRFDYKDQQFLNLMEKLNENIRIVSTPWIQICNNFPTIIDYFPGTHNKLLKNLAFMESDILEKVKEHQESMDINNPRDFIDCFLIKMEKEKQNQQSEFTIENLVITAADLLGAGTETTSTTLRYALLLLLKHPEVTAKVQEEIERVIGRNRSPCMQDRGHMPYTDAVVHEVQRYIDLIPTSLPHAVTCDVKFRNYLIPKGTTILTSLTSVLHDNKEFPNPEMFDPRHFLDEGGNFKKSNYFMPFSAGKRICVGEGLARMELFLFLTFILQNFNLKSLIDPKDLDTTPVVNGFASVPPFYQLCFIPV
CYP2C9 inhib: inhibitors of human CYP2C9. CYP2C9 Supersomes, luciferin-H conversion, luminescence. hit rate 20% among 96,000. P11712. inhibition, % at 5 µM. AID 777;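 active = blocking of liver enzyme CYP2C9 beyond about 50% at 5 µM, limit read from the data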
EphB4 antag: EphB4-ephrin-B2 interaction antagonism | hit rate 0.15% among 97,000 | EphB4 LBD / TNYL-RAW-Alexa532 peptide, fluorescence polarization | inhibition, % at 7 µM;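 active = inhibition above the screen-wide mean inhibition plus 3 SD, cut at about 15% in these data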;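 also: 0% = DMSO wells and 100% = excess unlabeled TNYL-RAW peptide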
CYP2C19 act: cytochrome P450 2C19 (human) activation; recombinant CYP2C19, luciferin-H EGE luminescence; hits give high values; 0 = fully inhibited enzyme, 1 = untreated enzyme; activation factor at 5 µM; 96,000 tested, under 10 active;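 active = activation factor of at least 2 at 5 µM in the primary screen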;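 also: 0 = wells with 2.5 mM tranylcypromine and 1 = vehicle-only wells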
CYP2C9 act: CYP2C9 (human) activation. P11712. recombinant CYP2C9, luciferin-H conversion, luminescence; hits give high values; factor 1 = untreated enzyme, 0 = blocked. activation factor at 5 µM. hit rate 1.4% among 96,000. AID 1024;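 active = activation factor of 2 or more for CYP2C9 at a 5 µM dose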;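 also: 0 = sulfaphenazole-blocked wells and 1 = vehicle-only wells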
* = called active by the depositor; x = not tested or not shown; [ ] = another dose, or the depositor's remark. This is a sample that favours compounds with a hit; in the whole collection about 27% have one here.

SMILES	CYP2C19 inh	CYP2C9 inhib	EphB4 antag	CYP2C19 act	CYP2C9 act
COc1ccc(S(=O)(=O)CCC(=O)N2c3ccccc3CC2C)cc1 (stereo not given)	38.0	-96.1	x	0.6	2*
CCCOC(=O)c1ccc(NC(=O)Oc2ccccc2)cc1	4.9	1.9	7.9	1	1
CCCCOC(=O)CSc1nc2c(cc1C#N)C(=O)CC(C)(C)C2	49.0	64.0*	1.2	0.5	0.4
Cc1cc(C)cc(NC(=O)Nc2ccc3c(c2)N(C)C(=O)CS3)c1	0.6	10.2	1.2	1	0.9
CCC(=O)N/C(=N\OCc1ccc(F)cc1)c1nonc1NC(=O)CC	65.0*	11.5	0.0	0.3	0.9
Cc1ccc(N2C(=O)c3ccccc3C2O)nc1 (stereo not given)	78.8*	40.0	x	0.2	0.6
CCOc1cc(N2CCOCC2)c(OCC)cc1NS(=O)(=O)c1ccc(Cl)s1	93.1*	60.2*	-1.7	0.1	0.4
COc1ccc(C)cc1N(CC(N)=O)S(=O)(=O)c1ccc(C)cc1	90.1*	54.1*	x	0.1	0.5
CC(C)(CSc1nncn1N)NS(=O)(=O)c1ccc(Cl)cc1	95.0*	50.6*	2.0	0.1	0.5
COC(=O)C(Cc1c[nH]c2ccccc12)NC(C)=O (stereo not given)	x	x	4.6	x	x
Cc1ccc(SCCNC(=O)CN2C(=O)c3ccccc3S2(=O)=O)cc1	61.3*	79.3*	x	0.4	0.2
COC(=O)c1cn(-c2ccc(Cl)cc2)c(=O)c2ccccc12	69.2*	74.5*	1.9	0.3	0.3
COc1cc2c(cc1NC(=O)/C=C/c1ccccc1)oc1ccccc12	15.1	77.5*	2.9	0.8	0.2
CCCCN(C)CCCNC(=O)CC1Oc2ccccc2NC1=O (stereo not given)	-22.2	-10.2	-4.1	1.2	1.1
CCn1c(SCC(=O)NCc2ccc(C)cc2)nnc1-c1ccncc1	20.4	42.6	2.6	0.8	0.6
COc1cccc(Cn2nnc3c(=O)[nH]c(C4CCCN(C(=O)c5ccccc5Cl)C4)nc32)c1 (stereo not given)	38.8	82.9*	-5.4	0.6	0.2
COc1ccc(N2CCN(Cc3nc(N)nc(N4CCCc5ccccc54)n3)CC2)cc1	37.7	3.0	-11.0	0.6	1
O=C1C=C(c2cccs2)CC(c2cccs2)C1n1cnc([N+](=O)[O-])c1 (stereo not given)	7.7	22.1	1.6	0.9	0.8
Cc1ccccc1CNCc1cccnc1	-0.6	15.9	1.7	1	0.8
CCOC(=O)CSc1ncnc2c1cnn2-c1ccc(C)cc1	-4.3	9.6	-9.1	1	0.9
COC(=O)C(NC(=O)Nc1ccccc1OC)C(C)C (stereo not given)	59.1*	12.0	-2.9	0.4	0.9
CCOC(=O)/C(C#N)=C1/CCCCCN1C	-0.6	-18.4	-14.7	1	1.2
N#Cc1c(NC(=O)COC(=O)C2CC3C=CC2C3)oc(-c2ccccc2)c1-c1ccccc1 (stereo not given)	12.9	70.9*	-2.2	0.9	0.3
CCCOc1ccc(-c2nnn(CC(=O)Nc3cccc(C(=O)OC)c3)n2)cc1	32.7	91.7*	x	0.7	0.1
CCOC(=O)c1sc(NS(=O)(=O)c2ccc(C)cc2)nc1C	42.4	77.1*	-5.1	0.6	0.2
SMILES	CYP2C19 inh	CYP2C9 inhib	EphB4 antag	CYP2C19 act	CYP2C9 act
C=CCn1c(SCC(=O)Nc2ccccc2C)nnc1-c1ccncc1	74.4*	23.1	-0.1	0.3	0.8
CC1/C(=C\c2ccc(Cl)cc2)C(=O)C2CC1C2(C)C (stereo not given)	76.8*	64.9*	1.5	0.2	0.4
CN1CCN(c2nc(-c3ccco3)cc(C(F)(F)F)n2)CC1	12.6	13.5	-1.2	0.9	0.9
N#CC1=C(S)N(c2ccccc2)C(c2cccs2)NC1=O (stereo not given)	3.3	30.2	-7.2	1	0.7
COc1ccccc1NC(=O)CSc1nnc(-c2ccco2)n1Cc1ccco1	83.0*	77.0*	-9.6	0.2	0.2
Cn1c(SCC(=O)c2ccc(F)cc2)nc2cccnc21	85.0*	-14.8	5.1	0.2	1.1
CN(CCCC(=O)NCc1ccco1)S(=O)(=O)c1ccccc1	39.4	35.5	2.5	0.6	0.6
O=C(NCc1ccncc1)Nc1ccccc1Cl	88.8*	81.4*	x	0.1	0.2
Cc1cc(C(=O)CN2CC(C)OC(C)C2)c(C)n1-c1ccccc1 (stereo not given)	4.4	8.2	x	1	0.9
CCOC(=O)N1CCC(NC(=O)c2cccn3c(=O)c4cc(Br)ccc4nc23)CC1	63.7*	86.0*	-11.3	0.4	0.1
CCOCCCNC(=O)c1ccc(CS(=O)(=O)Cc2cccc(C)c2)o1	22.7	7.3	-4.4	0.8	0.9
Cc1cc(NC(=O)CCC(=O)N(CC(=O)NC2CCCC2)Cc2ccc(F)cc2)no1	12.0	19.0	5.5	0.9	0.8

Assay outcomes: PubChem, several laboratories
